Screening data (PubChem)
The list is not random: actives were taken first. Their share in the collection is about 1.7%.
miR-21 act: qHTS Assay for Modulators of miRNAs and/orActivators of miR-21; HeLa miR-21 FLuc reporter, luciferase, 48 h; Potency, µM (titrated, usually from 38.3 µM), for inactives: top-dose activity change, positive = activation, actives largely listed as activators; 340,000 tested, under 10 active;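 also: % of control where 0% means no effect; miR-21 action dims this reporter so a rising signal means less miR-21 action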
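HeLa cells stably expressing CMV-driven firefly luciferase with a downstream miR-21 binding sequence, endogenously expressing miR-21, were treated with titrations (up to about 40uM final) for 48 hours at 37 degree Celsius. Luciferase luminescence was read after lysis.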
Pin1 inh: qHTS Assay to Find Inhibitors of Pin1. Potency, µM (doses to about 115 µM), for the others: at the highest dose activity, negative = inhibition, hits mostly inhibitors. actives 0.009% (n = 390,000). Peptidyl-prolyl cis-trans isomerase NIMA-interacting 1 (Homo sapiens), Q13526. AID 504891, 2011. Pin1 FP peptide displacement, HiFluor488, 10 min; active = well fitted inhibition curve with a large enough effect in the polarisation, with a control signal flat, not every such curve was filed as active; inconclusive = small, poorly fitted or top-dose-only effect, or effect the other way, or a change in a side signal; inactive = no such curve, though single readings can be large or run the other way; the % refers to the polarisation; also: potency is read from the fitted curve at half-maximal effect; % is scaled to controls: 0 for no effect and ±100 for the full control effect
Target sequence (Q13526 whole entry, looked up): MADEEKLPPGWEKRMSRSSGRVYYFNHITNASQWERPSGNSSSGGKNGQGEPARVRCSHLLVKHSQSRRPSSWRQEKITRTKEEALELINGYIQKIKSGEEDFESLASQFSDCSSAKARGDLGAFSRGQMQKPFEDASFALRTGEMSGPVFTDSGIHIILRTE
PTHR1 agonist: qHTS for PTHR1 Agonists: Primary Screen; Potency, µM (series often up to 115 µM), inactives show top-dose activation, most hits filed as activators; actives 0.075% (n = 410,000); HEK293 GP2 PTHR1 cells, GloSensor cAMP luminescence, 1 h; also: potency is read from the fitted curve at half-maximal effect; nearly all actives have a fitted effect of over 55% in size
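HEK-293-derived GP2 cells expressing PTHR1 and a GloSensor cAMP reporter, 3,000/well, plated overnight, given luciferin plus IBMX (each 0.5 mM as added) for 1 h at 37 °C, then compound for 1 h at 37 °C. Luminescence was read after 15 min at room temperature.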
GLP1R inv ag: qHTS of GLP-1 Receptor Inverse Agonists (Inhibition Mode) | Potency, µM (top dose mostly 38.3 µM), for inactives: top-dose activity change, negative = inhibition, hits mostly inhibitors | AID 624417, 2012 | actives 1.6% (n = 410,000) | HEK293 GLP-1R CRE-luciferase, luminescence, 24 h; GLP-1R form is constitutively active; also: potency is read from the fitted curve at half-maximal effect; % is scaled to controls: 0 for no effect and ±100 for the full control effect; nearly all actives have a fitted effect of over 55% in size
Target sequence (P43220 whole entry, looked up): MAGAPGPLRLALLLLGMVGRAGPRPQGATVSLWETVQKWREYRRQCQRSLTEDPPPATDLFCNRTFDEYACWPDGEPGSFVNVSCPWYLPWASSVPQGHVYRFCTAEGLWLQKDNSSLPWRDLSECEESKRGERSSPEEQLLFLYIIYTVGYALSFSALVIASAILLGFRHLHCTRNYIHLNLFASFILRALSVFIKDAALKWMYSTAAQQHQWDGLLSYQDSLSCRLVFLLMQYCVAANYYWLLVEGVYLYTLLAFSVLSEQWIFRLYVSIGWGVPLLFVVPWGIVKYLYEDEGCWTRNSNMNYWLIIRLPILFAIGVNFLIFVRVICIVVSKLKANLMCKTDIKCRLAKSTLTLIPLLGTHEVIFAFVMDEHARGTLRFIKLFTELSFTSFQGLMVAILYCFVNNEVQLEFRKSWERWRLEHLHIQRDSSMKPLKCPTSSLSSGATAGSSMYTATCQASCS
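Using stably transfected HEK293 (constitutively active GLP-1R, cAMP-luciferase reporter), compounds were incubated 24 hr and luciferase measured by luminescence.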
GLP1R ag: qHTS of GLP-1 Receptor Agonists. actives 0.007% (n = 380,000). HEK293 GLP-1R CRE-luciferase, luminescence, 4-6 h; cells express a hypersensitive GLP-1R form. Glucagon-like peptide 1 receptor (Homo sapiens), P43220. Potency, µM (top dose mostly 45.6 µM), for inactives: at the top dose activation, actives largely listed as activators; also: potency is read from the fitted curve at half-maximal effect; % of control where 0% means no effect
GLP1R cytotox: qHTS of GLP-1 Receptor Inverse Agonists: Cytotox Screen | HEK293 cAMP-luciferase reporter cells, luminescence, 24 h | Potency, µM (titrated, usually from 38.3 µM), inactives show top-dose activity change, negative = inhibition, actives largely listed as inhibitors | actives 0.13% (n = 410,000);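 also: loss of luciferase light is scored as toxicity; potency is read from the fitted curve at half-maximal effect; % is scaled to controls: 0 for no effect and ±100 for the full control effect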
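Compound-treated cells are incubated 24 hr at 37 deg C under 5% CO2 after a 12 hour attachment period, then luciferase detection reagent is added and luminescence is measured following 12 min at room temperature; lowered signal indicates toxicity.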
Starred values were filed as active, the others as inactive; i = inactive; ? = inconclusive; . = not tested or not shown; [ ] = another dose, or the depositor's remark. Unless noted, calls follow the shape of the dose curve; as a rule, active = well fitted curve in the direction sought with a large enough effect; inconclusive = small, poorly fitted or top-dose-only effect, or another doubt; inactive = no such curve, though single readings can be large; an effect the other way counts as inactive or inconclusive.

SMILES	miR-21 act	Pin1 inh	PTHR1 agonist	GLP1R inv ag	GLP1R ag	GLP1R cytotox
COC(=O)c1scc(-c2ccc(C)cc2)c1S(=O)(=O)Nc1cc(C)c(Cl)cc1OC	-6%	7%	1%	10µM*	.	-1%
COc1ccc(S(=O)(=O)NC2CCN(C#N)CC2)cc1	.	-4%	.	.	.	.
O=C(OCc1ccccc1)c1ccc(NCc2cc(O)ccc2O)cc1	.	-3%	-34%	7.1µM*	-5%	5µM*
CN1C(=S)SC(N(O)C(=O)Nc2ccc(Cl)c(Cl)c2)C1(C)C (stereo not given)	10%	1%	-6%	10µM*	-13%	-2%
COc1ccc(Nc2ncc(C(=O)N3CCN(c4ccc(F)cc4)CC3)c3ccccc23)cc1	?	9%	-20%	?	-4%	0%
Clc1ccc(Cn2c(-c3cccnc3Cl)nc3ccccc32)c(Cl)c1	-9%	16%	?	10µM*	5%	-13%
CCCN1CCCc2cc(CN(CCCN3CCOCC3)C(=O)Nc3ccc(Cl)c(Cl)c3)ccc21	-5%	11%	-9%	?	.	-19%
CCCCCOC(=O)c1ccc(NC(=O)c2cccc(NC(=O)c3ccccc3C(=O)O)c2)cc1	1%	-2%	-9%	7.1µM*	-1%	4%
COc1ccc(Nc2ncc(C(=O)N3CCN(c4ccc(OC)cc4)CC3)c3ccccc23)cc1	?	8%	-30%	?	-3%	-7%
COCCNC(=S)N/N=C(\C)c1ccccc1O	-20%	5%	i	?	10%	-91%
Cc1nonc1CC(=O)N1CCc2c([nH]c3ccccc23)C1c1ccccc1F (stereo not given)	1%	0%	i	?	9%	-9%
CCCn1ccc2c(OCC(=O)Nc3ccc(OC)c(OC)c3)cccc2c1=O	20%	-1%	-15%	10%	.	4%
CCCCCCc1ccc(C(=O)CCN(C)C)cc1	.	3%	.	.	.	.
CCc1cc(C(=O)N/N=C/c2ccc(O)cc2)c2ccccc2n1	16%	54%	-9%	-2%	16%	-4%
COc1ccc(-c2n[nH]c(C)c2-c2ccc(Cl)cc2)c(O)c1	9%	2%	-26%[57.5 µM]	?	-2%	?
CN1CCC(n2[nH]c(-c3ccccc3)c(Cc3ccccc3)c2=O)CC1	.	-6%	-6%	11µM*	6%	-19%
Cc1ccsc1/C=N/Nc1cccc(C(=O)O)c1	-43%	-4%	-25%	4.5µM*	-9%	-3%
COc1cc2ccccc2cc1C(=O)N1CCN(c2nc3ccc(F)cc3s2)CC1	4%	10%	-36%	0%	.	4%
CN(C)CCCN(C(=O)c1ccco1)c1nc2ccc(Br)cc2s1	-7%	-3%	i	3.2µM*	8%	?
O=S(=O)(c1cccc(Cl)c1)N1CCN(c2nc(-c3cccs3)nc3ccccc23)CC1	.	1%	.	.	.	.
Cc1oc(-c2ccccc2)cc1C(=O)Nc1cccc2ccccc12	6%	21%	-20%[57.5 µM]	10µM*	-11%	-18%
CN(C1CCCCC1)S(=O)(=O)c1ccc(F)c(C(=O)Nc2ccc(C(F)(F)F)cc2)c1	18%	1%	-40%	?	.	-1%
CCOC(=O)c1c(NC(=S)N2CCN(C)CC2)sc(C)c1-c1ccccc1	8%	4%	-1%	1.8µM*	-3%	?
O=C(Nc1ccccc1)N1CCc2c([nH]c3ccccc23)C1C(F)(F)F (stereo not given)	22%	?	-52%	2.8µM*	2%	8%
CCOc1ccccc1N(C)C(=O)c1cc(S(=O)(=O)NCc2ccc(C)cc2)ccc1F	?	2%	i	?	.	-21%
SMILES	miR-21 act	Pin1 inh	PTHR1 agonist	GLP1R inv ag	GLP1R ag	GLP1R cytotox
O=C(NCc1nc(-c2ccc(C(F)(F)F)cc2)no1)c1cccs1	-10%	-1%	-48%	10µM*	-1%	-20%
CC(C)Cn1c(N2CCN(CC(=O)Nc3ccc(Cl)cc3)CC2)nc2ccccc21	-2%	2%	-32%	10µM*	7%	-24%
Clc1ccc(C(c2ccccc2)c2c[nH]c3ccccc23)s1 (stereo not given)	0%	-10%	-6%	?	-7%	-17%
O=C(Nc1cccc(C(=O)N2CCN(c3ccc(F)cc3)CC2)c1)c1nsc2ccccc12	-8%	12%	-93%	?	.	-16%
CC(=O)OC1CCC2(C)C(=CCC3C2CCC2(C)C(C(C)=O)CCC32)C1 (stereo not given)	.	.	.	.	6%	.
CN(C)CCCN(C(=O)c1ccc2c(c1)CCCC2)c1nc2ccc(F)cc2s1	-19%	-3%	-93%	7%	-11%	?
COc1ccc(NC(=O)C2=C(C)C(=O)OC23CCC(C)CC3)cc1Cl (stereo not given)	9%	?	i	7.9µM*	1%	-7%
Cc1ccc(C(=O)N(CCCN(C)C)c2nc3ccc(Cl)cc3s2)cc1C	7%	3%	i	6.3µM*	17%	?
CC(C)CCNC(=O)C1(C)CCN1Cc1ccc2ccccc2c1 (stereo not given)	.	.	-2%	10µM*	8%	0%
O=S1(=O)c2ccc(Br)cc2OC(COCc2ccccc2)CN1Cc1ccccc1 (stereo not given)	.	0%	-1%	10µM*	11%	-6%
O=C(Nc1ccc(/C=C/c2ccc(NC(=O)c3cc(S(=O)(=O)O)c4cccnc4c3O)cc2S(=O)(=O)O)c(S(=O)(=O)O)c1)c1cc(S(=O)(=O)O)c2cccnc2c1O	.	.	.	.	-1%	.
CO/N=C(\Cn1ncc(NC2CCCCC2)c(Br)c1=O)c1ccc(Cl)cc1	-5%	-8%	-12%	?	-2%	-15%
Cc1noc(C)c1COC(=O)c1ccccc1Sc1ccccc1C#N	0%	0%	-35%	8.9µM*	10%	-16%
CC(=O)Oc1ccc(Cl)cc1CN(C(C)=O)C1CCCCC1	.	4%	i	8.9µM*	6%	-8%
O=C1CC(c2ccccc2)=Nc2ccccc2N1	-11%	-2%	-5%[57.5 µM]	6%	13%	-7%
c1ccc(COc2ccc(OCCCCN3CCCC3)cc2)cc1	-30%	2%	-11%	11µM*	-7%	-18%
CC(C)Cc1cc(C(=O)Nc2ccc3c(c2)OCO3)no1	-29%	-4%	i	4µM*	-2%	20%
